From PubChem BioAssay (NCATS)
Results filed as inconclusive are left out. A number with no mark means an inactive call. Active and inactive are the calls of the source. The call rests on the fitted dose curve; in most records, active means well fitted inhibition curve with a large enough effect; inconclusive means small, poorly fitted or top-dose-only effect; inactive means flat fitted curve, though single readings scatter. *1 amine or outer side, *2 acyl side, *3 side chain or, on linkers, in order; H or OH if unused. Where a SMILES comes first, the peptide text is derived from it. Bridges are numbered along the chain shown (N, C = ends). [ ]: non-standard residue; d: D form. The star is where a group is joined. ξ: configuration not given here. ξhTyr(3S-OH,4S-OH,3'-OSO3H) = NC(C(=O)O)[C@H](O)[C@@H](O)c1ccc(O)c(OS(=O)(=O)O)c1; Orn(4R-OH,5R-OH) = O=C([C@H](C[C@@H](O)[C@@H](O)N[*:3])N[*:1])[*:2]; X2 = CCCCCOc1ccc(-c2cc(-c3ccc(C(=O)*)cc3)no2)cc1; X3 = C[C@H]1CN([*:1])C(C(=O)[*:2])[C@H]1O; ξGln(3R-OH) = NC(=O)C[C@@H](O)C(N)C(=O)O; ξPro(4R-OH) = O=C(O)C1C[C@@H](O)CN1; ξThr(3R) = C[C@@H](O)C(N)C(=O)O; Hexanoyl = CCCCCC(=O)*
Potency means the concentration at half of the fitted maximal effect.

Test: Confirmatory screen GU Rhodamine qHTS for Zika virus inhibitors qHTS (AID 1347157); further: nearly all actives have a fitted effect of over 70% in size
Conditions: purified enzyme assay, Rhodamine110 substrate fluorescence, 15 min; series mostly up to 114 µM; activity change, negative = inhibition: at the top concentration
Source text: Avindra Nath, Ph.D., National Institute of Neurological Disorders and Stroke (NINDS), Bethesda, MD
Radhakrishnan Padmanabhan, Ph.D., Georgetown University (GU), Washington D.C.
Zika Virus causes congenital defects, including microcephaly and is associated with Guillain-Barre syndrome, eningoencephalitis and myelitis in infected adult. […] Using a target-based approach, we hope to establish a screening paradigm to uncover novel, cell-active NS2B-NS3 protease (Zika Virus) specific inhibitors from NCATS' collection of small molecules using qHTS.
Four assay panel was created to identify potential Zika Virus inhibitors. Namely, (1) GU unlinked NS2B-NS3 AMC tagged protease qHTS, (2) GU unlinked NS2B-NS3 Rhodamine tagged protease qHTS, (3) NINDS linked NS2B-NS3 AMC tagged protease qHTS, (4) NINDS linked NS2B-NS3 Rhodamine tagged protease qHTS. Active compounds were re-acquired and re-screened to confirm inhibition. Inhibitors were further screened against various confirmatory and counterscreens in dose response format.
Early Translation Branch (ETB)
National Center for Advancing Translational Sciences (NCATS), Rockville, MD
National Institute of Health (NIH), Bethesda, Maryland
Padmanabhan lab provided the NS2B hydrophilic domain and NS3 protease domain in a noncovalent complex used for the unlinked assay. Control compound aprotinin is obtained from Thermo Scientific (#78432; Waltham, Massachusetts). Rhodamine110 substrate ([N-Cbz]-Nle-Lys-Arg-Arg-Rhod110-Arg-Arg-Lys-Nle-[N-Cbz]) was purchased from either Genscript or Bachem.
1536-well Protease (Rhodamine110 Substrate) Assay:
Briefly, 3 microL of enzyme (25 nM final concentration), in assay buffer (10 mM Tris-HCl pH 8.0 with 0.01% Tween 20) were dispensed into a 1,536-well solid-bottom black plate (Greiner Bio One, Monroe, NC). Twenty-three nL of compounds (final concentration range 7.28 nM to 114 microM) or control Aprotinin (final concentration range 3.47 nM to 114 microM) were transferred via Wako Pin-tool (Wako Automation, Richmond, VA). Samples were incubated (room temperature, protected from light) for 15 minutes followed by a 1 microL Rhodamine110 substrate addition (1.5 microM final concentration). Plates were then immediately read on a ViewLux High-throughput CCD imager (PerkinElmer, Waltham, MA) equipped with FITC fluorescence optics (480(20) nm excitation, 540(25) nm emission), then incubated (room temperature, protected from light) for 15 minutes (~15% conversion). The change in fluorescence intensity over the 15-minute reaction period was normalized against no-inhibitor and no-enzyme controls and the resulting percent inhibition data were fitted to a 4-parameter Hill equation. Aprotinin was used as intraplate control.
In the case of COc1cc(CCCO)ccc1O[C@@H]1O[C@H](CO)[C@@H](O)[C@H](O)[C@H]1O, the Potency is reported as 34.3 µM (active).
In the case of C=CC1(C)C=C2CC[C@H]3[C@@](C)(C(=O)O)CCC[C@]3(C)C2CC1 (stereo not given in full), the Potency is reported as 15.3 µM (active).
With CC(C)=CCC[C@@](C)(O)[C@H]1CC[C@]2(C)[C@@H]1[C@H](O)CC1[C@@]3(C)CC[C@H](O[C@@H]4O[C@H](CO)[C@@H](O)[C@H](O)[C@H]4O[C@@H]4O[C@H](CO)[C@@H](O)[C@H](O)[C@H]4O)C(C)(C)[C@@H]3CC[C@]12C (stereo not given in full) the Potency was 14.7 µM (active).
With CCOc1ccc(-c2cc(NC(=O)c3c(F)cccc3F)c(C(=O)O)s2)cc1 the Potency was 4.41 µM (active).
With Cc1ccc2[nH]c(=O)c(C3=NN(C(=O)CCC(=O)O)C(c4ccc(Br)cc4)C3)c(-c3ccccc3)c2c1 (stereo not given) the Potency was 3.93 µM (active).
For Cn1cc(-c2c[nH]c3ncnc(N4CCOCC4)c23)cn1, the “activity change, negative = inhibition” value was -2.83%.
For CC(=O)OC12CC(C)C(OC(=O)c3ccccc3)C1/C=C(/C)C(OC(=O)c1ccccc1)CC(=O)C(C)(C)/C=C/C(C)C2=O (stereo not given), the Potency was 4.64 µM (active).
For CCC(C)/C=C(C)/C=C/C1=CC2=CC(=O)C(C)(O)C(OC(C)=O)C2CO1 (stereo not given), the Potency was 30.6 µM (active).
With C/C(=C\CCC(C)CCO)C(=O)OC[C@H]1O[C@@H](O[C@@H]2OC=C(C(=O)O)[C@H]3CC[C@](C)(O)[C@@H]23)C(O)[C@@H](O)C1O (stereo not given in full) the Potency was 4.29 µM (active).
In the case of Cc1ccccc1-n1nc(-c2c(-c3ccc(F)cc3)nn3c2NC[C@@H](CO)C3)ccc1=O, the “activity change, negative = inhibition” value is reported as -1.55%.
With O=C(O)CC/C=C\C[C@H]1CO[C@@H](c2ccccc2Cl)O[C@H]1c1ccccc1O the Potency was 31.2 µM (active).
With CC1(C)[C@H]2C[C@H](C/C=C\CCCC(=O)O)[C@@H](NC(=O)c3csc4ccc(O)cc34)[C@@H]1C2 the Potency was 24.8 µM (active).
In the case of CCCCCOc1ccc(-c2cc(-c3ccc(C(=O)N[C@H]4C[C@@H](O)[C@@H](O)NC(=O)C5[C@@H](O)[C@@H](C)CN5C(=O)C([C@H](O)CC(N)=O)NC(=O)C([C@H](O)[C@@H](O)c5ccc(O)c(OS(=O)(=O)O)c5)NC(=O)C5C[C@@H](O)CN5C(=O)C([C@@H](C)O)NC4=O)cc3)no2)cc1 (stereo partly drawn) (X2-[Orn(4R-OH,5R-OH)][ξThr(3R)][ξPro(4R-OH)][ξhTyr(3S-OH,4S-OH,3'-OSO3H)][ξGln(3R-OH)][X3]; lactam 1-C), the Potency is reported as 4.82 µM (active).
For COc1cc(/C=C/c2ccccc2)c(C(=O)O)c(O)c1CC=C(C)C, the Potency was 3.06 µM (active).
With COc1cc2c(c(OC)c1O)C(c1ccc(O)cc1)C1C(=O)OC3C(COC(=O)C1=C2)OC(CO)(OC1OC(COC(=O)/C=C/c2ccc(OC4OC(C)C(O)C(O)C4O)cc2)C(O)C(O)C1O)C3O (stereo not given) the Potency was 7.44 µM (active).
With CC1C(O)C(O)C2C(C(=O)OCCc3ccc(O)cc3)=COC(O[C@@H]3O[C@H](CO)[C@@H](O)[C@H](O)[C@H]3O)C12 (stereo not given in full) the Potency was 8.57 µM (active).
With CSCC[C@H](NC(=O)[C@H](CO)NC(=O)[C@H](CCC(=O)O)NC(C)=O)C(=O)N[C@H](C=O)CC(=O)O (Ac-ESMD-aldehyde) the activity change, negative = inhibition was 8.12% [at 22 µM].
In the case of COc1cc(Nc2ccc([N+](=O)[O-])cc2C(=O)O)cc2ccccc12, the Potency is reported as 1.97 µM (active).
For C/C=C/C=C/C=C/C(=O)O[C@@H]1[C@@H](OC)C2=C(C(=O)N(C(CCC(=O)O)C(=O)O)C2)[C@@]2(C)CCCC(C)(C)[C@H]12 (stereo not given in full), the Potency was 4.82 µM (active).
For C/C(=C\CC/C(C)=C/CC[C@]1(C)CCc2cc(O)cc(C)c2O1)CC/C=C(\C)C(=O)O, the Potency was 3.83 µM (active).
With Cc1ccc([C@@H]2CC=C(C(=O)O)[C@H](c3ccc(C(C)(C)C)cc3)N2S(=O)(=O)c2ccc(C)cc2)cc1 the Potency was 3.12 µM (active).
With COc1cnc(-c2ccc(Cn3c(CC(C)(C)C(=O)O)c(SC(C)(C)C)c4cc(OC[C@@H]5Cc6ccccc6N5C(C)=O)ccc43)cc2)nc1 the Potency was 1.53 µM (active).
For CC1(C)CC[C@]2(C(=O)O)CC[C@]3(C)C(=CCC4[C@@]5(C)CC[C@H](O[C@@H]6O[C@H](C(=O)O)[C@@H](O)[C@H](O)[C@H]6O)C(C)(C)C5CC[C@]43C)C2C1 (stereo not given in full), the Potency was 5.84 µM (active).
In the case of CCc1nnc(NS(=O)(=O)c2ccc(NC(=S)NC(=O)/C=C/c3ccc(F)cc3)cc2)s1, the Potency is reported as 2.78 µM (active).
For O=C(O)CC1CCC(c2ccc(-c3ccc(Nc4ccc(C(F)(F)F)nc4)cn3)cc2)CC1 (stereo not given), the Potency was 4.41 µM (active).
For COc1cc2c(c(O)c1OC/C=C(\C)CC/C=C(/C)CCC=C(C)C)CN(C(CCC(=O)O)C(=O)O)C2=O (stereo not given), the Potency was 3.41 µM (active).
For CC1(C)CC=C(c2cnc3ccccc3c2)c2cc(C(=O)Nc3ccc(C(=O)O)cc3)ccc21, the Potency was 2.78 µM (active).
In the case of O=C(O)C1(c2ccc(-c3ccc(Cl)c(Cl)c3)c(F)c2)CC1, the Potency is reported as 11.1 µM (active).
In the case of C=C1CCC2C(C)(C)CCC[C@]2(C)[C@H]1CC/C(C)=C/C(=O)O (stereo not given in full), the Potency is reported as 11.1 µM (active).
With CCCCCC(=O)N1CCC[C@H]1C(=O)N[C@@H](Cc1ccc(O)cc1)C(=O)OC (Hexanoyl-Pro-Tyr-OMe) the “activity change, negative = inhibition” value was 0.54%.
For COc1cccc(CNc2ccc(S(=O)(=O)Nc3nc4ccccc4s3)cc2)c1O, the Potency was 3.93 µM (active).
With COc1cc(Nc2nc3ccccc3nc2NS(=O)(=O)c2cccc(NC(=O)c3ccc(C)c(OC)c3)c2)cc(OC)c1 the Potency was 1.39 µM (active).
For CC(C)CC(c1c(O)c(C=O)c(O)c(C=O)c1O)C1CCC(C)(O)C2CC(C(C)(C)O)CCC12C (stereo not given), the Potency was 3.41 µM (active).
For Cc1ccccc1NC(=O)Nc1ccc(CN2C(=O)N([C@@H](CC(C)C)C(=O)N[C@@H](CC(=O)O)c3ccccc3)C(=O)C2(C)C)cc1, the Potency was 35 µM (active).
With O=C(Nc1ccccc1)Nc1ccc(-c2ccc(C(=O)C3CCCC3C(=O)O)cc2)cc1 (stereo not given) the Potency was 4.94 µM (active).
In the case of C=C1C2CCC3C(CCC4[C@@]3(C)CCC[C@@]4(C)C(=O)O)(C2)[C@@H]1OC(=O)/C(C)=C\C (stereo not given in full), the Potency is reported as 6.81 µM (active).
In the case of Cc1cc(C)c2nc(-c3ccccn3)cc(C(=O)Nc3ccc(S(=O)(=O)Nc4onc(C)c4C)cc3)c2c1, the Potency is reported as 2.78 µM (active).
For O=C1NC(=O)/C(=C/c2cccc(C(F)(F)F)c2)S1, the Potency was 4.41 µM (active).
With COc1cc(C)c(C(=O)OC2C(C)OC(OC3CCC(C)C4C3C=C(C)C3/C(C)=C\CC/C(C)=C/C5(C)C=C(C(=O)O)C(C)CC56OC(=O)/C(=C(\O)C34C)C6=O)C(O)C2O)c(OC)c1 (stereo not given) the Potency was 2.64 µM (active).
For O=C(/C=C/c1ccccc1)OC[C@H]1O[C@@H](OC(=O)c2cc(O)c(O)c(O)c2)[C@H](O)[C@@H](O)[C@@H]1O, the Potency was 2.15 µM (active).
